Data on 39 sequences can be found in the supplement of paper PMC6555819.

The test system of the first experiment is RXRa homodimer (NR concentration 180 nM). Put plainly: PBM binding z-score (relative to random genomic background probes); higher = stronger binding; sequences stand for … in GC…GCGATTGACAGCGTAGAATGAAGG
The method, boiled down: (§1)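 Each nuclear receptor dimer, without ligand, was incubated for 1 h on custom Agilent 4×180K protein-binding microarrays. Binding was detected with antibodies against each partner (one per run), and scanned fluorescence was regression-normalized. The binding z-scores are referenced to random human genomic background probes.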
The sequence ATACCAAGGTGATCGTGAGGTCTTTGATACTAAC returned a PBM binding z-score of 0.435.
On the same count and under the same terms, with CCTAGCAGGCAAATCTGGGTCACTCAAGGCTTGA the figure was 0.625.
For ATCTCTAGGTAAGACTCAGTTCAGTGCAGAACGC, the PBM binding z-score was determined as 0.206.
Sequence CCTCGGAGGATAGAAGGTCAGAGCTGTCCGCTTT came in with a PBM binding z-score of 1.52.
In turn, CCAGACAGGTGAAAGGTTACTCAGTCTGGTACGC yielded a PBM binding z-score of 4.22.
As for GCTTATAGATCAAGGTTAAGAAAGACTAAGCTAA, the PBM binding z-score came to 0.835.
As for GCTGCTAGGTCAGGTTAGTCAGCTAACGGGTACG, the PBM binding z-score came to 1.17.
With TCATATAGGTAAAGGTCAAAGTCGAACGATATGA, the PBM binding z-score was 7.64.
Take CCTGCTAGGTCAATGGTCACCTAAAGCAGCTCGC: the PBM binding z-score is 2.43.
The same measure, in the same setting: under GCAAACAGGTGAAACGCAGGTAACTCAGGGTGGC stands 0.616; under ATCGAAAAGTCGTGAGGTGAGTATACAGAAAGGC, 0.466; under AATACAGGGTCATCGAAGGCCAGAGTACGCACAG, 6.7.
For the sequence CCTACTGGGCCGAAGGTCATTGATTCCAATGCTC, the PBM binding z-score turned out to be 3.01.
With CTTACTGGGCCAAGGTCATTGATCAGTCAAAGCA, the PBM binding z-score is 3.65.
The same measure, in the same setting: under CAGCCTAGGTCAGGGCCAGTATAGGAGGAACGTT stands 1.54; under AGCGAAAGGTCGACGAGGTGAGTATACACCGTTT, 4.4; under GCTAGCAGGCCATTTAGGTCACTCAATGACGGGC, 1.
Regarding ACTAGCAGGCCAACGGTCACTCAAGATTAGTCCG, the PBM binding z-score worked out at 0.345.
Same read-out and setting: with CGTCCAAGGTCATAGGACGTCAGTGAAGACAGAT the figure was 5.36; with CCTCGGAAGACAGAAGGTCAGAGCTGTCCGCTTT, 1.83.
GCATATAGGTAATACAAGGCGAAAGTCCGATTGT registered a PBM binding z-score of 0.182.
On to GCAGACAGGTGATACGCAGGTAACTCAGGGTGGC, for which the PBM binding z-score came out at 0.293.
The sequence AGGATGAGGTTATTAAGATCAGGGAATTGCGGTC came in with a PBM binding z-score of 1.9.
Take CCGACTGGGGCATAAGGTTATCATAAGCCAGCCC: the PBM binding z-score was 1.14.
In turn, ACAGACCGGTGATGAAGGTAACTCAGGCTATCAT gave a PBM binding z-score of -0.04.
CGAACTAGGACAGAACAGGACAGTGAAGGATGAT returned a PBM binding z-score of 0.23.
CGTCCAAGGTCACAGGTCAGTGAAGAGATGACGG: the PBM binding z-score came to 7.67.
On to CTCGAAAGGTCGGTTGAGGTGTGTATACGGATAA, for which the PBM binding z-score worked out at 1.74.
For the sequence CGAACTAGGTCAAGCACAGTGAATCTCCGCACGC, the PBM binding z-score is 2.84.
For the sequence ATAGAAAGGTCGTGAGGTGAGTATACAGAAAGGC, the PBM binding z-score was 5.4.
TCAGACAGGTGAGGGTAACTCAGGTACGCAGTCG yielded a PBM binding z-score of 0.746.
The sequence CCTATTAGTTCACCATAAGGGCAACCGAAGCTCG came in with a PBM binding z-score of 1.69.
The sequence AATACAGGGTCACTAGGCCAGAGTTGGTACGAAT had a PBM binding z-score of 5.94.
On to CCTACTGGGCCAAAAAGGTCATTCATGCCGATAA, for which the PBM binding z-score worked out at 6.01.
In the case of CAAACTAGGTCAAGGTCAAAATCGGTTTGTGCCA, the PBM binding z-score turned out to be 5.55.
Sequence AGAATGAGGTTATACGTAGATCATGGAAGAAAGT had a PBM binding z-score of 2.45.
With GCTTACGGGCCAAAGGTTATAGCATGAATAGAAT, the PBM binding z-score is 3.01.
TCGAGTTGGTTAGGGGCATTCAGAATGGCGTCGA registered a PBM binding z-score of 0.163.
TATACAGGGTCAAAGGCGAGAGTACGAATGTCGA displayed a PBM binding z-score of 6.67.

Another experiment concerns THRa:RXRa (NR concentration 90 nM, RXRa partner concentration 90 nM). Described as above. The method, boiled down: as §1
In the case of ATACCAAGGTGATCGTGAGGTCTTTGATACTAAC, the PBM binding z-score worked out at 2.38.
In the case of CCTAGCAGGCAAATCTGGGTCACTCAAGGCTTGA, the PBM binding z-score was 2.89.
For the sequence ATCTCTAGGTAAGACTCAGTTCAGTGCAGAACGC, the PBM binding z-score was 0.914.
Take CCTCGGAGGATAGAAGGTCAGAGCTGTCCGCTTT: the PBM binding z-score is 1.66.
Sequence CCAGACAGGTGAAAGGTTACTCAGTCTGGTACGC yielded a PBM binding z-score of 1.72.
As to GCTTATAGATCAAGGTTAAGAAAGACTAAGCTAA, the PBM binding z-score came to 1.32.
The same measure, in the same setting: under GCTGCTAGGTCAGGTTAGTCAGCTAACGGGTACG stands 2.36.
In turn, TCATATAGGTAAAGGTCAAAGTCGAACGATATGA yielded a PBM binding z-score of 3.68.
Regarding CCTGCTAGGTCAATGGTCACCTAAAGCAGCTCGC, the PBM binding z-score came out at 2.78.
As to GCAAACAGGTGAAACGCAGGTAACTCAGGGTGGC, the PBM binding z-score was found to be 1.52.
Sequence ATCGAAAAGTCGTGAGGTGAGTATACAGAAAGGC displayed a PBM binding z-score of 1.68.
Sequence AATACAGGGTCATCGAAGGCCAGAGTACGCACAG came in with a PBM binding z-score of 4.62.
Consider CCTACTGGGCCGAAGGTCATTGATTCCAATGCTC, for which the PBM binding z-score was found to be 1.99.
The same measure, in the same setting: under CTTACTGGGCCAAGGTCATTGATCAGTCAAAGCA stands 3.43.
On the same count and under the same terms, with CAGCCTAGGTCAGGGCCAGTATAGGAGGAACGTT the figure was 2.11; with AGCGAAAGGTCGACGAGGTGAGTATACACCGTTT, 3.75.
Turning to GCTAGCAGGCCATTTAGGTCACTCAATGACGGGC, the PBM binding z-score was determined as 2.79.
For ACTAGCAGGCCAACGGTCACTCAAGATTAGTCCG, the PBM binding z-score was -0.135.
For CGTCCAAGGTCATAGGACGTCAGTGAAGACAGAT, the PBM binding z-score was 3.83.
CCTCGGAAGACAGAAGGTCAGAGCTGTCCGCTTT had a PBM binding z-score of 1.56.
With GCATATAGGTAATACAAGGCGAAAGTCCGATTGT, the PBM binding z-score is 2.28.
GCAGACAGGTGATACGCAGGTAACTCAGGGTGGC showed a PBM binding z-score of 0.561.
AGGATGAGGTTATTAAGATCAGGGAATTGCGGTC: the PBM binding z-score is 2.24.
Still for that read-out and setting: under CCGACTGGGGCATAAGGTTATCATAAGCCAGCCC stands 1.78.
On to ACAGACCGGTGATGAAGGTAACTCAGGCTATCAT, for which the PBM binding z-score worked out at 0.648.
The same measure, in the same setting: under CGAACTAGGACAGAACAGGACAGTGAAGGATGAT stands 0.492; under CGTCCAAGGTCACAGGTCAGTGAAGAGATGACGG, 4.36; under CTCGAAAGGTCGGTTGAGGTGTGTATACGGATAA, 3.69.
For the sequence CGAACTAGGTCAAGCACAGTGAATCTCCGCACGC, the PBM binding z-score was found to be 2.72.
In turn, ATAGAAAGGTCGTGAGGTGAGTATACAGAAAGGC gave a PBM binding z-score of 3.48.
The sequence TCAGACAGGTGAGGGTAACTCAGGTACGCAGTCG displayed a PBM binding z-score of 2.35.
CCTATTAGTTCACCATAAGGGCAACCGAAGCTCG: the PBM binding z-score worked out at 3.37.
For the sequence AATACAGGGTCACTAGGCCAGAGTTGGTACGAAT, the PBM binding z-score amounted to 3.51.
The same measure, in the same setting: under CCTACTGGGCCAAAAAGGTCATTCATGCCGATAA stands 3.24.
Still for that read-out and setting: under CAAACTAGGTCAAGGTCAAAATCGGTTTGTGCCA stands 4.32; under AGAATGAGGTTATACGTAGATCATGGAAGAAAGT, 2.42.
Regarding GCTTACGGGCCAAAGGTTATAGCATGAATAGAAT, the PBM binding z-score was 1.58.
On the same count and under the same terms, with TCGAGTTGGTTAGGGGCATTCAGAATGGCGTCGA the figure was 0.835; with TATACAGGGTCAAAGGCGAGAGTACGAATGTCGA, 3.42.
